Shown are actives, neighbours in structure and some others; about 10% of the full set was active somewhere.
PNC assembly inh = High Content Assay for Compounds that inhibit the Assembly of the Perinucleolar Compartment | AID 2417, 2010 | PC3M PTB-GFP, PNC prevalence imaging, 16 h; active compounds read low | activity change (PNC), negative = inhibition, % at 10 µM | actives 3.1% (n = 140,000);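 active = readout at or below -70, meaning at least 70% loss of cells showing the perinucleolar compartment, a nuclear body marking cancer cells; inconclusive = readout between -30 and a set limit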;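 also: plate controls were DMSO wells for no effect and camptothecin positive control wells for full effect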
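Compounds are pinned in duplicate onto adhered PC3M cells stably expressing GFP-tagged PTB and incubated 16 h at 37 C. Cells are then fixed, nuclei stained with Hoechst, and PNC-positive cells counted.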
ALOX12 inhib = qHTS Assay for Inhibitors of 12-hLO (12-human lipoxygenase) | Potency, µM (titrated, usually from 57.1 µM), for inactives: top-dose activity change, negative = inhibition, usual class: inhibitors | actives 0.12% (n = 150,000) | purified 12-hLO, xylenol orange hydroperoxide absorbance | Polyunsaturated fatty acid lipoxygenase ALOX12 (Homo sapiens), P18054 | AID 1452, 2008; active = well fitted inhibition curve with a large enough effect; inconclusive = small, poorly fitted or top-dose-only effect; also: potency is read from the fitted curve at half-maximal effect; nearly all actives have a fitted effect of over 55% in size
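Hydroperoxide output read as Fe(III)-xylenol orange absorbance, 573-to-405 nm ratio, after 30 min reaction with 40 uM arachidonic acid. Enzyme: 150 nM purified human 12hLO, 15 min compound preincubation; 25 mM Hepes pH 7.0, room temperature.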
LMNA splice mod = qHTS Assay for Modulators of Lamin A Splicing; AID 1487, 2009; Potency, µM (titrated, usually from 46.1 µM), without a hit: at the top dose ratio change, negative = inhibition, usual class: inhibitors; actives 0.01% (n = 200,000); HeLa LMNA splicing GFP/RFP minigene ratio, 48 h; active = well fitted inhibition curve with a large enough effect in the signal ratio, with a control signal flat, not every such curve was filed as active; inconclusive = small, poorly fitted or top-dose-only effect, or effect the other way, or a change in a side signal; the % refers to the signal ratio; also: potency is read from the fitted curve at half-maximal effect
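Read-out is the ratio of GFP to DsRed2 object intensity, acquired by 488 nm laser-scanning cytometry on HeLa lamin A-EGFP minigene reporter cells. Compound incubation 48 hrs at 37 °C in Opti-MEM with 2% FBS; DMSO 0.5% final.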
HPGD block = qHTS Assay for Inhibitors of HPGD (15-Hydroxyprostaglandin Dehydrogenase); 15-hydroxyprostaglandin dehydrogenase [NAD(+)] (Homo sapiens), P15428; purified HPGD, NADH fluorescence kinetic, PGE2 substrate; Potency, µM, for the others: top-dose activity change, negative = inhibition, hits mostly inhibitors; actives 4.3% (n = 150,000); AID 894, 2007; also: potency is read from the fitted curve at half-maximal effect
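NADH formation kinetics: reaction with 30 uM PGE2 and 1 mM NAD+ (final), 20 nM enzyme, Tris-HCl pH 8 with Tween 20, after 15 min compound preincubation at room temperature. Fluorescence change, last versus first of five reads.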
ALDH1A1 inh = qHTS Assay for Inhibitors of Aldehyde Dehydrogenase 1 (ALDH1A1); Aldehyde dehydrogenase 1A1 (Homo sapiens), P00352; Purified ALDH1A1, NADH fluorescence, propionaldehyde substrate; Potency, µM (doses to about 75.3 µM), for the others: top-dose activity, negative = inhibition, most hits filed as inhibitors; actives 7.3% (n = 220,000); AID 1030, 2008;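 also: potency is read from the fitted curve at half-maximal effect; plate controls were no enzyme wells and a reference inhibitor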
Target sequence (P00352 whole entry, looked up): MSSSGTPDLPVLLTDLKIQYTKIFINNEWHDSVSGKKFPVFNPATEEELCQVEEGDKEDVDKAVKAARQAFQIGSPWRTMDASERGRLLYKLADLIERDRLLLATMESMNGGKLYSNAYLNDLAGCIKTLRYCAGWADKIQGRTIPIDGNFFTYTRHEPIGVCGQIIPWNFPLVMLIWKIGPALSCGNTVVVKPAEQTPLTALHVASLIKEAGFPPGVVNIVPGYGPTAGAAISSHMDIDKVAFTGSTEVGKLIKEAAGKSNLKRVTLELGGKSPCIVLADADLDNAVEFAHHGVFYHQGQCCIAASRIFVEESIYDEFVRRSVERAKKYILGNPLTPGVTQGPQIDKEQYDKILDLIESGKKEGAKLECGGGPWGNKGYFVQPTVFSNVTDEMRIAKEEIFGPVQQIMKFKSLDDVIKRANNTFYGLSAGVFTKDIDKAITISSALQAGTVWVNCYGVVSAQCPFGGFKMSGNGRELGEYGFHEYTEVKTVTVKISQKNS
* hit, by the source's call; u = inconclusive; x = no result given; [ ] = remark or other dose. Unless noted, calls follow the shape of the dose curve; as a rule, active = well fitted inhibition curve with a large enough effect (not every such curve was filed as active); inconclusive = small, poorly fitted or top-dose-only effect, or another doubt; inactive = no such curve, though single readings can be large or run the other way. Unless noted, % is scaled to controls: 0 for no effect and ±100 for the full control effect.

SMILES | PNC assembly inh | ALOX12 inhib | LMNA splice mod | HPGD block | ALDH1A1 inh
CSc1nc2ccsc2c(=O)n1-c1ccccn1 | x | x | x | x | 5.8%
O=[N+]([O-])c1cc(Br)cc(C=Nc2ccc3c(c2)OCO3)c1O | x | x | x | x | 10µM*
O=C(c1ccco1)N1CCC2(CC1)CCN(c1cccc(-c3ccccc3)c1)CC2 | x | -4.4% | x | -19.4% | 28.2µM*
CC(CN1CCCCC1)C(=O)NN (configuration not stated) | x | x | -11.2%[46 µM] | x | 10.1%
Cc1ccccc1-n1nnnc1-c1ccccc1 | 16.9 | -2.8% | 16.7% | -12.8% | 4.47µM*
COc1ccc(Nc2ncnc3c2cnn3Cc2ccccc2)cc1OC | -7.9 | -4.1% | u | x | 8.91µM*
COCC(C)N=C1NN=C(c2cccs2)C(CC(=O)O)S1 (configuration not stated) | x | x | x | x | 12.6µM*
O=C(Nc1ccccc1)C1CCCCC1 | u | 8.3% | -6.4% | 25.1µM* | 7.6%
Cc1ccccc1-c1cc(C(=O)Nc2sc(C)c(C)c2C(N)=O)c2ccccc2n1 | -0.2 | -11.0% | -4.3% | 31.6µM* | u
C=Cc1ccc(CN2C(=O)c3ccccc3Sc3ccc(C(=O)OCc4ccco4)cc32)cc1 | x | x | -4.5%[46 µM] | x | x
CCCN1C(=O)S/C(=C\c2ccc(N3CCOCC3)o2)C1=O | x | x | x | x | 0.224µM*
CC1(C)CC(=O)c2c(oc3cc(O)c(O)cc23)C1 | 47.3 | -17.6% | 15.6% | 6.31µM* | 2µM*
COc1cc2c(cc1OC)C(COc1ccccc1OC)N(C(=O)CC(C)C)CC2 (configuration not stated) | x | x | -9.9%[46 µM] | x | x
COCCCNC(=O)c1cc(C(=O)c2ccccc2Br)c[nH]1 | x | x | 8.1%[9.22 µM] | x | u
CN(C)CCCN(C(=O)c1sc2ccccc2c1Cl)c1nc2ccc(F)cc2s1 | -94.3* | 1.3% | u | -14.2% | -14.9%
CCOC(=O)c1sc(NC(=O)CSc2nc(C)cc(-c3ccccc3)n2)c(C#N)c1C | -11.7 | -2.9% | -7.6% | 7.08µM* | 3.16µM*
Nc1nnc(SCC(=O)c2ccccc2)s1 | -0.7 | -2.3% | 9.4% | -17.1% | u
COc1ccc(-n2ncc(C(=O)Nc3ccc4c(c3)OCO4)c2C2CCN(C(=O)OC(C)(C)C)CC2)cc1 | x | x | -6.4%[46 µM] | x | x
O=C(CCCSc1nnnn1-c1cccc2ccccc12)c1ccc(F)cc1 | 24.2 | -7.6% | 5.4% | -22.0% | 1.41µM*
Cc1c(C(=O)O)sc(=S)n1-c1ccccc1 | u | -2.7% | 3.7% | x | -6.8%
CN1CCN(c2ccnc(-c3ccc(N(C)C)cc3)n2)CC1 | x | x | -5.0% | x | u
S=c1nc(-c2ccccc2)c(-c2ccccc2)n[nH]1 | x | x | x | x | 0.316µM*
Cc1nn(-c2ccccc2)c(C)c1C(=O)NNC(=O)C(F)(F)F | x | x | x | x | -1.8%
CCC(=O)N(CC(=O)Nc1sc(C)c(C)c1C(N)=O)C1CCCC1 | x | x | x | x | 8.91µM*
C/C(=C\C(=O)c1ccc(F)cc1)Nc1ccc(N2CCOCC2)cc1 | -12.3 | u | -18.2% | -17.3% | u
SMILES | PNC assembly inh | ALOX12 inhib | LMNA splice mod | HPGD block | ALDH1A1 inh
COc1ccc(/C=N/NC(=O)CSc2ccccc2)cc1OC | -6.8 | -2.0% | -6.0% | -9.7% | u
CS(=O)(=O)N1CCC[C@@]2(CCN(Cc3ccc(C#N)cc3)C2)C1 | x | -2.4% | x | 0.6% | -2.6%
CCCSc1nc2c([nH]c3ccccc32)c(=O)n1C | x | x | 8.0%[46 µM] | x | x
Cc1[nH]c(C(=O)N/N=C/c2ccc(C(=O)O)cc2)c(C)c1C(=O)N/N=C/c1ccc(C(=O)O)cc1 | u | -0.7% | -1.0% | -12.2% | 2.1%
N#Cc1ccc(CN2CC3(CCN(C(=O)c4cc(C(F)(F)F)cc(C(F)(F)F)c4)CC3)C2)cc1 | x | 0.1% | x | -6.6% | 7.5%
Cc1cc(OCC(=O)N2CCCC2)cc(C)c1Cl | -21.1 | 0.0% | 20.3% | 11.2µM* | 26.3%
CCOc1ccc(C(=O)NC2CCN(S(C)(=O)=O)CC2)cc1 | -86.9* | 2.2% | 0.7% | -2.8% | 18.2%
CCOC(=O)C1=C(N)OC2=C(C(=O)CC(C)(C)C2)C1c1cc(CSc2nnnn2C)cs1 (configuration not stated) | x | x | x | x | 1µM*
CC(=O)Cc1nsc(Nc2ccc3c(c2)OCCO3)n1 | u | -4.9% | 8.7% | 20µM* | 3.16µM*
CCOC1=NC(C(=O)O)c2ccccc2/C(=C(/C)Cl)N1 (configuration not stated) | -7.7 | -0.4% | -2.7% | -2.2% | 3.98µM*
CC(C)Cn1cc(NC(=O)Nc2cccc(C(F)(F)F)c2)c2ccccc2c1=O | x | x | -16.7%[46 µM] | x | x
Fc1cc(F)c2nc(N3CCCC3)sc2c1 | x | x | x | x | 1.6%
C=CCn1c(-c2ccc(Cl)cc2)c[nH]c1=S | -6.6 | -1.5% | 11.8% | 11.2µM* | 1.41µM*
CC(C)N(Cc1nnc(-c2ccccc2Cl)o1)C(=O)c1cccc(C#N)c1 | 20.2 | -2.8% | 3.7% | -1.4% | 6.31µM*
Brc1c(CSc2nnc(-c3ccco3)o2)nc2ccccn12 | u | 7.5% | -2.7% | 7.94µM* | u
CC(CC(=O)c1cccs1)CC(=O)c1cccs1 | -2.9 | -3.7% | -3.5% | 12.6µM* | 7.94µM*
CCOC(=O)c1cnc(SC2CCc3ccccc3C2=O)nc1N (configuration not stated) | -23.5 | -5.7% | -3.3% | 28.2µM* | 31.6µM*
Cn1c(CCNC(=O)c2cccs2)nnc1SCC(=O)N1CCN(c2ccccc2)CC1 | u | 4.5% | 6.5% | 0.6% | 28.2µM*
N=C1C(=O)OCC1c1ccccc1NC(=O)Nc1ccccc1 (configuration not stated) | x | x | x | x | -4.9%

Bioassay records: PubChem, National Center for Advancing Translational Sciences (NCATS)
